A number with no mark means an inactive call. Records with an inconclusive call do not appear. Activity calls are given as the source filed them. Unless noted, calls come from the whole dose curve; as a rule, active = well fitted curve in the direction sought with a large enough effect in the repeat runs; inconclusive = weak or mixed curves; inactive = no such curve, though single readings can be large; an effect the other way counts as inactive or inconclusive.

Experiment [1] is described as follows: qHTS assay for small molecules that induce genotoxicity in human embryonic kidney cells expressing luciferase-tagged ATAD5 (AID 651632). Note: nearly all actives have a fitted effect of over 15% in size. The gist of the method: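 DMSO vehicle served as the control. HEK293T reporter cells, 16 hr at 37C, then 30 min Amplite at room temperature; ATAD5 induction is measured as luciferase activity.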
Experiment [2] can be described thus: qHTS assay for small molecule agonists of the p53 signaling pathway - cell viability (AID 651633; calls by dose curve; note: nearly all actives have a fitted effect of over 30% in size; note: potency is the fitted concentration of half-maximal effect). The gist of the method:
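p53RE-bla cells were treated with compound for 16 hours at 37 C. Cytotoxicity was then measured as CellTiter-Glo luminescence after 30 min at room temperature.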

The nature of experiment [3]: qHTS assay for small molecules that induce genotoxicity in human embryonic kidney cells expressing luciferase-tagged ATAD5 - cell viability (AID 651634; calls by dose curve; note: nearly all actives have a fitted effect of over 25% in size; note: potency is the fitted concentration of half-maximal effect). The gist of the method:
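Here HEK293T cells with the ATAD5 luciferase reporter are incubated with test compounds for 15.5 hr, and cytotoxicity is then gauged by measuring protease activity in live cells using fluorescence.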

Experiment [4] can be described thus: qHTS assay for small molecule disruptors of the mitochondrial membrane potential - cell viability (AID 720634; calls by dose curve;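 note: human HepG2 liver cancer cells; series mostly up to about 83 µM; nearly all actives have a fitted effect of over 20% in size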). The gist of the method:
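Viability of HepG2 cells is scored from ATP content by luminescence; cells are exposed to compound for 1 hr at 37 C and 5% CO2, then dosed with m-MPI dye before the CellTiter-Glo reagent.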

The nature of experiment [5]: qHTS assay to test for compound auto fluorescence at 590 nm (red) in HepG2 cells (AID 720674). The gist of the method: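 Seeding: 2,000 HepG2 cells/well, MEM/10% FBS, overnight 37 C. Dosing: compound vs DMSO. Incubation: 1 hr, 37 C, 5% CO2. Read: fluorescence 540 ex/590 em, Rose Bengal sodium as red reference.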
Experiment [6] can be described thus: qHTS assay to test for compound auto fluorescence at 535 nm (green) in HepG2 cells (AID 720675).
Experiment [7] can be described thus: qHTS assay to test for compound auto fluorescence at 460 nm (blue) in HEK293 cells (AID 720678). The gist of the method: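 Cells were seeded and left to adhere for 4-5 hr at 37C. Compounds were then pin-transferred. After an overnight incubation at 37C under 5% CO2, intrinsic fluorescence at 405/460 nm was measured and referenced to triamterene.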
Experiment [8] in a line: qHTS assay to test for compound auto fluorescence at 590 nm (red) in HEK293 cells (AID 720679). The gist of the method:
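Each well held 2,000 HEK293 cells in medium containing 10% dialyzed FBS. Following 4-5 hr attachment at 37C, 23 nL test compound or DMSO was added; plates sat overnight, and red fluorescence (540/590nm) was recorded.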

Experiment [9] can be described thus: qHTS assay to test for compound auto fluorescence at 535 nm (green) in HEK293 cells (AID 720680).
The nature of experiment [10]: qHTS assay to test for compound auto fluorescence at 460 nm (blue) in HEK293 cell free culture (AID 720681). The gist of the method: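 Compounds were added to cell-free DMEM with 10% FBS and fluorescence read directly. The blue channel used 405 nm excitation and 460 nm emission, with triamterene as the reference fluorophore.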
Experiment [11] is described as follows: qHTS assay to test for compound auto fluorescence at 590 nm (red) in HEK293 cell free culture (AID 720683). The gist of the method:
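Cell-free wells of DMEM with 10% FBS received compound, and intrinsic fluorescence was read at excitation/emission 540/590 nm. Values expressed as equivalence to Rose Bengal sodium.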

A short description of experiment [12]: qHTS assay to test for compound auto fluorescence at 590 nm (red) in HepG2 cell free culture (AID 720684). The gist of the method: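 Rose Bengal sodium served as the reference for red signal. Test compounds were dispensed into serum-containing MEM (10% FBS) without cells, and plates were read at 540/590 nm.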
Experiment [13] in a line: qHTS assay to test for compound auto fluorescence at 460 nm (blue) in HepG2 cell free culture (AID 720685). The gist of the method:
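Cell-free plates of MEM plus 10% FBS received 23 nL compound or DMSO vehicle; blue-channel (405/460 nm) intensity scored against triamterene as reference fluorophore.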

Experiment [14] in a line: qHTS assay to test for compound auto fluorescence at 535 nm (green) in HepG2 cell free culture (AID 720686).
Experiment [15] is described as follows: qHTS assay to test for compound auto fluorescence at 460 nm (blue) in HepG2 cells (AID 720687). The gist of the method: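 HepG2 cells in MEM with 10% FBS, attached overnight at 37 C, were exposed to compound or DMSO for 1 hr at 37 C, 5% CO2. Blue fluorescence was read at 405/460 nm, with triamterene as reference fluorophore.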
Experiment [16] deals with Glucocorticoid receptor (Homo sapiens) (UniProt P04150). In words: qHTS assay to identify small molecule agonists of the glucocorticoid receptor (GR) signaling pathway (AID 720691; active = well fitted activation curve with a large enough effect in the signal ratio in the repeat runs, not every such curve was filed as active; the % refers to the signal ratio). The gist of the method:
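Compounds in DMSO, alongside positive controls, were added to GR-bla HeLa reporter cells and incubated 18 h at 37 C; GRE-driven beta-lactamase was detected by fluorescence after 2 h with FRET substrate at room temperature.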

The nature of experiment [17]: qHTS assay for small molecule disruptors of the mitochondrial membrane potential (AID 720635). Note: potency is the fitted concentration of half-maximal effect. The gist of the method:
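HepG2 cells exposed to compound 1 hr at 37C, then Mito-MPS dye 30 min. Ratio read of aggregate (540/590 nm) versus monomer (490/535 nm) fluorescence.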

Experiment [18] addresses Glucocorticoid receptor (Homo sapiens) (UniProt P04150). Briefly: qHTS assay to identify small molecule antagonists of the glucocorticoid receptor (GR) signaling pathway (AID 720692; active = well fitted inhibition curve with a large enough effect in the signal ratio in the repeat runs, not every such curve was filed as active; the % refers to the signal ratio; note: potency is the fitted concentration of half-maximal effect). The gist of the method:
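In a 1536-well cell format, compounds were added 4 h after seeding GR-bla HeLa cells, together with dexamethasone at 5 nM final; reporter activity was measured by FRET-substrate fluorescence following 18 h at 37 C.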

Experiment [19] can be described thus: qHTS assay to test for compound auto fluorescence at 535 nm (green) in HEK293 cell free culture (AID 720682). The gist of the method:
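DMEM + 10% FBS, cell-free; cpd or DMSO pinned in; Ex485/Em535 read; output as fluorescein-equivalent signal.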
% is set by controls: 0 for no effect and ±100 for the full control effect.

Glucocorticoid receptor (Homo sapiens), sequence (P04150 whole entry, looked up): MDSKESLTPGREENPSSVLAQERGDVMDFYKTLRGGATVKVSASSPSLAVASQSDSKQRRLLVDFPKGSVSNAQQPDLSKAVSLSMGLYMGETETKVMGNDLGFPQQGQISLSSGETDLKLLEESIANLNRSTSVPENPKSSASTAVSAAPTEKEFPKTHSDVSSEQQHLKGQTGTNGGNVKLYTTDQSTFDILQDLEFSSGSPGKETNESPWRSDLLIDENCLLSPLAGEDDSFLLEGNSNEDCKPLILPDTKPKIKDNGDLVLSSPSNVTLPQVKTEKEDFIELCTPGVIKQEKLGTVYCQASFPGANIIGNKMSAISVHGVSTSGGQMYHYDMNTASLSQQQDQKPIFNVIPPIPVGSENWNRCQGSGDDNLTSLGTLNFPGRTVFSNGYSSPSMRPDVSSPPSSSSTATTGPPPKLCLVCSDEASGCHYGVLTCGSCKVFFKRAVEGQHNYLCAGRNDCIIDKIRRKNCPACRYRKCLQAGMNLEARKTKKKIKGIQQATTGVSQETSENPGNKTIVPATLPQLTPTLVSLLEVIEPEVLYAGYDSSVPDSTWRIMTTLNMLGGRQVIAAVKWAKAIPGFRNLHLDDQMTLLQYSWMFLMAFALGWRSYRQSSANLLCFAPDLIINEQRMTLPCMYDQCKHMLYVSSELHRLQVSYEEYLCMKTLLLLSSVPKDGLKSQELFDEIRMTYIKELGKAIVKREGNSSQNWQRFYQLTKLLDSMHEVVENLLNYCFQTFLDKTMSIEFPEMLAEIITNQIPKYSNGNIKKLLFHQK

For `CN(C)CCC=C1c2ccccc2C=Cc2ccccc21`, the Potency result in [1], in experiment [2], in experiment [3], in [4], in [7] and in experiment [10] was “inactive” in each case. Moreover, the Potency result in experiment [13], in experiment [15] and in [16] was “inactive” each time. Besides, the compound was classed as inactive in experiment [5], in [6], in experiment [8], in [9], in experiment [11] and in [12]. For the same compound, the compound was called inactive in experiment [14].

Regarding `Cc1cc(C)c(N)cc1C`, the Potency result in experiment [1], in experiment [2], in [3], in experiment [4], in [17] and in [7] was “inactive” throughout. The Potency result in [10], in experiment [13], in experiment [15], in [16] and in experiment [18] was “inactive” each time. Moreover, the compound was classed as inactive in experiment [5], in [6], in [9], in experiment [11] and in experiment [12].

In the case of `COC(=O)CCS`, the Potency result in experiment [1], in experiment [2], in experiment [3], in experiment [4], in experiment [17] and in experiment [7] was “inactive” in each case. The Potency entry in experiment [10], in experiment [13], in [15] and in [16] was “inactive” in each case. Moreover, the result in experiment [6], in [8], in [9], in experiment [19], in experiment [11] and in experiment [12] was inactive. The result in experiment [14] was inactive.

With `CN1C(C(=O)Nc2ccccn2)=C(O)c2sccc2S1(=O)=O`, the Potency result in [1], in experiment [2], in [3], in [4] and in experiment [16] was “inactive” throughout. Also, in [17], the Potency is 7.17 µM (active). The fluorescence, relative to Rose Bengal in [5] was -0.263% [at 18.6 µM]. The fluorescence, % of fluorescein control in experiment [6] was 0.0319% [at 18.6 µM]; in experiment [14] it was -0.0069% [at 18.6 µM]. For the same compound, in experiment [7], the fluorescence, % of triamterene was 0.367% [at 18.6 µM]. Also, the fluorescence, % of fluorescent control is 0.192% [at 18.6 µM] in experiment [8], 2.91% [at 18.6 µM] in experiment [10], 0.579% [at 18.6 µM] in experiment [13] and 0.333% [at 18.6 µM] in experiment [15]. Besides, the fluorescence, % of fluorescein in experiment [9] is -0.0339% [at 18.6 µM]. For the same compound, the activity change in [19] is -0.011% [at 18.6 µM]. The fluorescence, % of Rose Bengal in experiment [12] was -0.0396% [at 18.6 µM].

With `C[C@H]1c2cccc(O)c2C(O)=C2C(=O)[C@]3(O)C(O)=C(C(N)=O)C(=O)[C@@H](N(C)C)[C@@H]3[C@@H](O)[C@@H]21`, the Potency result in [1], in [2], in experiment [3], in experiment [4], in [7] and in [10] was “inactive” in each case. Further, the Potency result in experiment [13], in experiment [15] and in experiment [16] was “inactive” throughout. Moreover, the compound was classed as inactive in experiment [5], in experiment [6], in [8], in [9], in experiment [19] and in experiment [11]. Moreover, the compound was classed as inactive in experiment [12] and in [14].

In the case of `Cc1c(C)c2c(c(C)c1OC(=O)CCC(=O)OCCO)CC[C@@](C)(CCC[C@H](C)CCC[C@H](C)CCCC(C)C)O2`, the Potency entry in experiment [1], in experiment [4], in experiment [17], in [7], in experiment [10] and in experiment [13] was “inactive” throughout. Also, the Potency result in experiment [15] is “inactive”. Besides, the values for the Potency in experiment [2], in experiment [3] and in [18] were 21.1 µM (active), 23.7 µM (active) and 19 µM (active), respectively. The compound was classed as inactive in experiment [6], in experiment [8], in experiment [9], in experiment [19], in [11] and in experiment [12]. Moreover, the outcome in experiment [14] was inactive.

Regarding `CN1C(=O)OC(C)(C)C1=O`, the Potency result in experiment [1], in experiment [2], in experiment [3], in experiment [4], in [7] and in experiment [10] was “inactive” throughout. Besides, the Potency result in experiment [13], in experiment [15], in [16] and in [18] was “inactive” throughout. Besides, the compound was classed as inactive in experiment [5], in experiment [6], in [8], in experiment [9], in experiment [19] and in [11]. The outcome in [12] and in [14] was inactive.

These data come from PubChem BioAssay (Tox21).
